Assay outcomes from PubChem BioAssay.
Sfp inh – qHTS Assay for Inhibitors of Bacillus subtilis Sfp phosphopantetheinyl transferase (PPTase); 310,000 compounds, 3.5% hits; Potency, µM, for the others: largest response in the series, negative = inhibition, hits mostly inhibitors; Biochemical Sfp PPTase activity, qHTS; 4'-phosphopantetheinyl transferase ffp (Bacillus subtilis), Q9F4F7;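 note: the enzyme is Sfp with the accession as filed and its product quenches rhodamine fluorescence; potency is the fitted concentration of half-maximal effect; 0% = enzyme reaction without inhibitor and -100% = no enzyme wells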
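Step 1, compound plus 15 nM Sfp-PPTase, 15 min, room temperature. Step 2, add rhodamine-CoA (5 uM) and BHQ-2-YbbR (12.5 uM). Step 3, read 525/598 nm fluorescence at 0 and 30 min.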
miR-21 reporter – qHTS Assay for Modulators of miRNAs and/orActivators of miR-21. HeLa miR-21 FLuc reporter, luciferase, 48 h. Potency, µM (titrated, usually from 38.3 µM), for the others: at the highest dose activity change, positive = activation, most hits filed as activators. 340,000 tested, under 10 active. AID 2288, 2010;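 note: % of control where 0% means no effect; miR-21 action dims this reporter so a rising signal means less miR-21 action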
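HeLa cells stably expressing CMV-driven firefly luciferase with a downstream miR-21 binding sequence, endogenously expressing miR-21, were treated with titrations (up to about 40uM final) for 48 hours at 37 degree Celsius. Luciferase luminescence was read after lysis.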
KDM4E inh – qHTS Assay for Inhibitors of Human Jumonji Domain Containing 2E (JMJD2E); JMJD2E catalytic domain, FDH-coupled NADH fluorescence (FDH is formaldehyde dehydrogenase); Potency, µM (series often up to 57.1 µM), for inactives: at the highest dose activity change, negative = inhibition, hits mostly inhibitors; 230,000 compounds, 1.6% hits; active = well fitted inhibition curve with a large enough effect, not every such curve was filed as active; inconclusive = small, poorly fitted or top-dose-only effect, or another doubt; inactive = no such curve, though single readings can be large or run the other way;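 note: potency is the fitted concentration of half-maximal effect; 0% = wells with enzyme and -100% = buffer wells without enzyme; nearly all actives have a fitted effect of over 50% in size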
Target sequence (B2RXH2 1-337 limits assumed): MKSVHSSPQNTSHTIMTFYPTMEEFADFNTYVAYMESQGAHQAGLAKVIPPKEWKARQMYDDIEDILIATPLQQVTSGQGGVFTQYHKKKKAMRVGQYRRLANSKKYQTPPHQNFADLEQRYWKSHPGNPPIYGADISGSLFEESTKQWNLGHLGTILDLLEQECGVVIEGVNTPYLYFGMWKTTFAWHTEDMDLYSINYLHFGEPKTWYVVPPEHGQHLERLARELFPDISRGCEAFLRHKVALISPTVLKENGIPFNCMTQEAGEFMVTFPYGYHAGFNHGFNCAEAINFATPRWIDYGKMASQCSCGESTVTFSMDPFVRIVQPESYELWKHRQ
G9a block – qHTS Assay for Inhibitors of Histone Lysine Methyltransferase G9a. G9a H3K9 monomethylation, AlphaScreen, 2 h. Potency, µM (highest dose often 102 µM), without a hit: top-dose activity, negative = inhibition, usual class: inhibitors. 350,000 compounds, 8.8% hits. AID 504332, 2011; note: potency is the fitted concentration of half-maximal effect; % is set by controls: 0 for no effect and ±100 for the full control effect; nearly all actives have a fitted effect of over 75% in size
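Readings reflect AlphaScreen signal from monomethyl-H3K9 antibody detection. HMT at 20 nM; substrate b-H3K9 500 nM; cofactor SAM 20 uM; 2 h RT reaction; compounds tested as titrations in qHTS with 15 min preincubation.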
ALDH1A1 block – qHTS Assay for Inhibitors of Aldehyde Dehydrogenase 1 (ALDH1A1). Aldehyde dehydrogenase 1A1 (Homo sapiens), P00352. Potency, µM (doses to about 75.3 µM), inactives show top-dose activity, negative = inhibition, usual class: inhibitors. Purified ALDH1A1, NADH fluorescence, propionaldehyde substrate. 220,000 compounds, 7.3% hits; active = well fitted inhibition curve with a large enough effect, not every such curve was filed as active; inconclusive = small, poorly fitted or top-dose-only effect, or another doubt; inactive = no such curve, though single readings can be large or run the other way;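 note: potency is the fitted concentration of half-maximal effect; plate controls were no enzyme wells and a reference inhibitor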
LMNA splice mod – qHTS Assay for Modulators of Lamin A Splicing | HeLa LMNA splicing GFP/RFP minigene ratio, 48 h | Potency, µM (series often up to 46.1 µM), inactives show top-dose ratio change, negative = inhibition, usual class: inhibitors | 200,000 compounds, 0.01% hits; active = well fitted inhibition curve with a large enough effect in the signal ratio, with a control signal flat, not every such curve was filed as active; inconclusive = small, poorly fitted or top-dose-only effect, or effect the other way, or a change in a side signal; the % refers to the signal ratio; note: potency is the fitted concentration of half-maximal effect; % is set by controls: 0 for no effect and ±100 for the full control effect
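Read-out is the ratio of GFP to DsRed2 object intensity, acquired by 488 nm laser-scanning cytometry on HeLa lamin A-EGFP minigene reporter cells. Compound incubation 48 hrs at 37 °C in Opti-MEM with 2% FBS; DMSO 0.5% final.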
Starred values were filed as active, the others as inactive; u = inconclusive; x = no result given; [ ] = another dose, or the depositor's remark. Shown are actives, neighbours in structure and some others; about 13% of the full set was active somewhere. Unless noted, calls come from the whole dose curve; as a rule, active = well fitted curve in the direction sought with a large enough effect; inconclusive = small, poorly fitted or top-dose-only effect, or another doubt; inactive = no such curve, though single readings can be large; an effect the other way counts as inactive or inconclusive.

SMILES | Sfp inh | miR-21 reporter | KDM4E inh | G9a block | ALDH1A1 block | LMNA splice mod
COc1cc(NC(=O)COc2cc3oc(=O)cc(C)c3cc2Cl)cc(OC)c1OC | -11% | -3% | x | -7%[59 µM] | x | x
O=C(CNC1CCCCCC1)Nc1ccc(N2CCCC2)cc1 | -2% | -2% | -6% | 28µM* | 7% | -8%
CC(C)c1ccc(CN(Cc2ccco2)c2cnc(S(C)(=O)=O)nc2C(=O)Nc2ccc(F)cc2)cc1 | x | 15% | x | -14%[59 µM] | x | 4%[46 µM]
Cc1ccccc1NC(=O)CC1(c2ccc(N(C)C)cc2)C(=O)c2ccccc2C1=O | -3% | 1% | -2% | x | 13µM* | 9%
CC1CCCCC1NCC(=O)Nc1ccccc1-c1ccccc1 (configuration not stated) | 79µM* | -7% | -5% | 6.3µM* | u | -7%
COc1ccc(NC(=O)CN2CCN(S(=O)(=O)N3CCCCCC3)CC2)cc1 | 15% | 0% | x | 23%[59 µM] | x | x
COc1cccc(CNC(=O)CCc2c(C)nn(-c3ccc(N4CCOCC4)nn3)c2C)c1 | x | -13% | x | 7%[59 µM] | x | 1%[46 µM]
CCOc1cccc(N2C(=O)CC(NCc3ccc(S(N)(=O)=O)cc3)C2=O)c1 (configuration not stated) | 1% | 3% | 11% | 50µM* | -11% | 3%
COc1ccc(CN2CCN(Cc3ccc(C)cc3)CC2)c(OC)c1 | -19% | -6% | x | 50µM* | x | x
O=C(O)c1ccccc1C(=O)N1N=C2/C(=C/c3cccc([N+](=O)[O-])c3)CCCC2C1c1cccc([N+](=O)[O-])c1 (configuration not stated) | -16% | -9% | -15% | 50µM* | u | x
Cc1cc(C)c2sc(N(CCCN(C)C)C(=O)c3ccc(S(=O)(=O)N4CCc5ccccc5C4)cc3)nc2c1 | x | x | x | 22µM* | x | x
C=CCC(CC=C)(CNC(=O)C(=O)Nc1ccc(C(=O)OCC)cc1)c1ccccc1 | x | 4% | x | 9%[59 µM] | x | x
CCC(Sc1nc2ncnc(N)c2[nH]1)C(=O)O (configuration not stated) | 9% | -1% | 5% | 40µM* | 6% | -2%[46 µM]
COc1ccc(S(=O)(=O)N2CCN(c3ccccc3F)CC2)cc1-c1noc(C)n1 | x | 4% | x | 0.5µM* | x | x
COc1ccccc1NC(=O)N1CCN(C)CC1 | 2% | -1% | u | 20µM* | -12% | 3%[46 µM]
CCC(Oc1ccccc1)C(=O)Nc1nc2c(s1)C(=O)CC(C)(C)C2 (configuration not stated) | 9% | 0% | -23% | 0%[12.7 µM] | 13µM* | 10%
CC1(C)CC(=O)C(N=Nc2ccc(C(F)(F)F)cc2[N+](=O)[O-])=C(O)C1 | -2% | -1% | 13µM* | x | 3.5µM* | x
Cc1cccc(OCC(=O)N/N=C/c2ccc(N(C)C)cc2)c1 | -2% | -7% | u | 40µM* | u | 5%[46 µM]
Cc1cc(C)n(CCCNC(=O)c2ccc(C)c(S(=O)(=O)N3CCOCC3)c2)n1 | x | x | x | 11%[0.501 µM] | x | x
O=C(/C=C/c1ccc(S(=O)(=O)N2CCOCC2)cc1)NCc1ccccc1F | x | x | x | -8%[12.7 µM] | x | x
CC1CCN(c2oc(Cc3cccc4ccccc34)nc2C#N)CC1 | 9% | -9% | 3% | 8.9µM* | -6% | -6%
S=c1[nH]nc(-c2cc(-c3ccccc3)n[nH]2)n1/N=C/c1ccccc1 | -11% | -22% | -5% | -127%[59 µM] | x | x
